From PubChem BioAssay (NCATS)
Inconclusive results are not listed. Where a call stands in place of a potency, no number is given. The source holds several records for some structures; these can differ, active in one and inactive in another. Activity calls are given as the source filed them. Calls follow the shape of the dose curve; as a rule, active = well fitted inhibition curve with a large enough effect; inconclusive = small, poorly fitted or top-dose-only effect; inactive = flat fitted curve, though single readings scatter.

molecular target: Glutathione peroxidase 1 (Homo sapiens) (UniProt P07203); test: Primary qHTS Assay for Inhibitors of Recombinant Selenoprotein Glutathione Peroxidase 1 (GPX1) (AID 1845191); details: recombinant GPX1, GR-coupled NADPH fluorescence, 15 min; series mostly up to 48.8 µM; activity, negative = inhibition: at the top concentration
Sequence (P07203 whole entry, looked up): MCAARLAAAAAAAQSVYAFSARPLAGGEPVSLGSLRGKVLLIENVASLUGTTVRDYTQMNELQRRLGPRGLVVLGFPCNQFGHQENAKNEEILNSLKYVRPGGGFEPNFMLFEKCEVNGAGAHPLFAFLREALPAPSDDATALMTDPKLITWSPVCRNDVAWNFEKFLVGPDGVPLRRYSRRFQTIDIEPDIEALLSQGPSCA
How it was run: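 GR-coupled assay: compounds preincubated 30 min at room temperature with GPX1, then reaction started with CHP; final 10 nM GPX1, 1 mM GSH, 0.5 mM CHP, 0.5 mM NADPH, 100 nM GR, 0.01% BSA, pH 7.5 Tris buffer. NADPH fluorescence (340/450 nm) read at 0 and 15 min.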
Also: nearly all actives have a fitted effect of over 65% in size.
Potency is read from the fitted curve at half-maximal effect.

| SMILES | outcome | activity, negative = inhibition | Potency |
| --- | --- | --- | --- |
| CNC(=O)c1cc(COc2nnc(Nc3ccc(Cl)cc3)c3ccoc23)ccn1 | inactive |  |  |
| CNC(=O)[C@H](Cc1ccccc1)NC(=O)[C@H](CC(C)C)[C@H](CSc1cccs1)C(=O)NO |  | 0.286% (inactive) |  |
| NCC1CCC(C(=O)O)CC1 (configuration not stated) |  |  | inactive |
| CCC[C@H](N[C@@H](C)C(=O)N1[C@@H]2CCCC[C@H]2C[C@H]1C(=O)O)C(=O)OCC | inactive |  |  |
| O=C(NCCCCN1CCOCC1)c1cc2ccccc2o1 | inactive |  |  |
| O=[N+]([O-])c1ccc(Nc2ccccc2-c2ccccc2)c2nonc12 | inactive |  |  |
| Cc1nn(Cc2ccccc2Cl)c(C)c1CN(C)CC(O)COc1ccc(Cl)cc1 (configuration not stated) | inactive |  |  |
| C[C@@H]1C[C@H]2[C@@H]3CCC4=CC(=O)C=C[C@]4(C)[C@@]3(F)[C@@H](O)C[C@]2(C)[C@@]1(O)C(=O)CO |  |  | inactive |
| CC(C)C[C@@H](C(=O)N[C@H](C(=O)OC1CCCC1)c1ccccc1)[C@H](O)C(=O)NO |  | -1.05% (inactive) |  |
| CCOc1ccccc1N=Nc1c(C)[nH]n(-c2nc(-c3ccccc3)cs2)c1=O | inactive |  |  |
| CC(C)(F)C[C@H](N[C@@H](c1ccc(-c2ccc(S(C)(=O)=O)cc2)cc1)C(F)(F)F)C(=O)NC1(C#N)CC1 |  |  | inactive |
| N[C@@H](CC(=O)N1CCn2c(nnc2C(F)(F)F)C1)Cc1cc(F)c(F)cc1F |  |  | inactive |
| COc1c(C)cnc(Cn2cnc3c(Cl)nc(N)nc32)c1C | inactive |  |  |
| OC(c1cc(C(F)(F)F)nc2c(C(F)(F)F)cccc12)C1CCCCN1 (configuration not stated) | inactive |  |  |
| COc1cc2ncn(-c3cc(OCc4ccccc4S(C)(=O)=O)c(C#N)s3)c2cc1OC |  | -8.08% (inactive) |  |
| O=C(NC[C@H](O)CO)c1ccncc1Nc1ccc(I)cc1F | inactive |  |  |
| C#CCN(C)CC1=Cc2ccccc2Oc2ccccc21 | inactive |  |  |
| CN1CC(=O)NC1=NC(=O)Nc1cccc(Cl)c1 | inactive |  |  |

| SMILES | outcome | activity, negative = inhibition | Potency |
| --- | --- | --- | --- |
| CCOC(=O)N1c2ccc(C(F)(F)F)cc2[C@@H](N(Cc2cc(C(F)(F)F)cc(C(F)(F)F)c2)C(=O)OC)C[C@H]1CC |  |  | inactive |
| CC[C@]1(O)C[C@H]2CN(CCC3=c4ccccc4=N[C]3[C@@](C(=O)OC)(c3cc4c(cc3OC)N(C)[C@H]3[C@@](O)(C(N)=O)[C@H](O)[C@]5(CC)C=CCN6CC[C@]43[C@@H]65)C2)C1 |  | -14.4% (inactive) |  |
| COc1cc2c(cc1OC)CC(=O)N(CCCN(C)C[C@H]1Cc3cc(OC)c(OC)cc31)CC2 |  |  | inactive |
| CC(C)C[C@H](NC(=O)c1cc2ccccc2s1)C(=O)N1CCN(C(=O)[C@H](CO)NS(=O)(=O)c2ccc(Cl)cc2Cl)CC1 | inactive |  |  |
| COc1ccnc(CS(=O)c2nc3ccc(OC(F)F)cc3[nH]2)c1OC (configuration not stated) |  |  | 9.04 µM (active) and inactive |
| Nc1ncnc2c1ncn2[C@@H]1O[C@H](CO)[C@@H](O)[C@@H]1O | inactive |  |  |
| CN1C(=O)C[C@H](C(=O)N[C@@H](Cc2cnc[nH]2)C(=O)N2CCC[C@@H]2C(N)=O)NC1=O |  | -11.3% (inactive) |  |
| COc1cc2c(cc1Cc1cccc(Cl)c1F)c(=O)c(C(=O)O)cn2[C@H](CO)C(C)C | inactive |  |  |
| CCOC(=O)[C@@H](N)CCC(=O)N[C@@H](CSCc1ccccc1)C(=O)N[C@@H](C(=O)OCC)c1ccccc1 | inactive |  |  |
| Nc1ccn([C@@H]2O[C@H](CO)[C@@H](O)[C@H]2O)c(=O)n1 |  |  | inactive |
| CN(C)CC[C@H](CSc1ccccc1)Nc1ccc(S(=O)(=O)NC(=O)c2ccc(N3CCN(Cc4ccccc4-c4ccc(Cl)cc4)CC3)cc2)cc1[N+](=O)[O-] |  |  | inactive |
| Cc1cn([C@@H]2C[C@@H](O)[C@H](CO)O2)c(=O)[nH]c1=O |  |  | inactive |
| Clc1ccc(COC(Cn2ccnc2)c2ccc(Cl)cc2Cl)c(Cl)c1 (configuration not stated) |  | -5.59% (inactive) |  |
| CCCC1OC2C[C@@H]3[C@H]4CCC5=CC(=O)C=C[C@]5(C)[C@H]4C(O)C[C@]3(C)[C@]2(C(=O)CO)O1 (some centres not stated) | inactive |  |  |
| NC[C@H]1O[C@H](O[C@@H]2[C@@H](O)[C@@H](O[C@H]3O[C@H](CO)[C@@H](O)[C@H](N)[C@@H]3O)[C@H](N)C[C@@H]2N)[C@H](O)[C@@H](O)[C@H]1O | inactive |  |  |
| CC(C)C[C@@H](N)[C@H](O)C(=O)N[C@H](C(=O)N[C@H](C(=O)N[C@@H](CC(=O)O)C(=O)O)C(C)C)C(C)C | inactive |  |  |
| Cc1ccc(C(=O)N(CCCN)[C@@H](c2oc3cc(Cl)ccc3c(=O)c2Cc2ccccc2)C(C)C)cc1 | inactive |  |  |
| Cc1cccc(-c2[nH]c(C(C)(C)C)nc2-c2ccc3c(c2)OCO3)n1 | inactive |  |  |

molecular target: Phospholipid hydroperoxide glutathione peroxidase GPX4 (Homo sapiens) (UniProt P36969); test: Primary qHTS Assay for Inhibitors of Recombinant Selenoprotein Glutathione Peroxidase 4 (GPX4) (AID 1845192); details: recombinant GPX4, GR-coupled NADPH fluorescence, 15 min; series mostly up to 50 µM; activity change, negative = inhibition: at the top concentration
Sequence (P36969 whole entry, looked up): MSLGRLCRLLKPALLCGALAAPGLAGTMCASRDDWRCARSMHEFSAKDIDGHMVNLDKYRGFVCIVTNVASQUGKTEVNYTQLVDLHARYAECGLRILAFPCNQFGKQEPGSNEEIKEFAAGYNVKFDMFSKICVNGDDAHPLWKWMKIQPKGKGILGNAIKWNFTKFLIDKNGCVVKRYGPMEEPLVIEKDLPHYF
How it was run: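 GR-coupled assay: recombinant GPX4 preincubated 30 min with compound at room temperature; final 200 nM GPX4, 1 mM GSH, 0.5 mM cumene hydroperoxide, 0.5 mM NADPH, 100 nM GR, 0.01% BSA, pH 7.5 Tris. NADPH fluorescence (340/450 nm) read at 0 and 15 min.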

| SMILES | outcome | Potency | activity change, negative = inhibition |
| --- | --- | --- | --- |
| CNC(=O)c1cc(COc2nnc(Nc3ccc(Cl)cc3)c3ccoc23)ccn1 | inactive |  |  |
| CNC(=O)[C@H](Cc1ccccc1)NC(=O)[C@H](CC(C)C)[C@H](CSc1cccs1)C(=O)NO | inactive |  |  |
| NCC1CCC(C(=O)O)CC1 (configuration not stated) |  | inactive |  |
| CCC[C@H](N[C@@H](C)C(=O)N1[C@@H]2CCCC[C@H]2C[C@H]1C(=O)O)C(=O)OCC |  |  | -0.857% (inactive) |
| O=C(NCCCCN1CCOCC1)c1cc2ccccc2o1 |  |  | -10.8% (inactive) |
| O=[N+]([O-])c1ccc(Nc2ccccc2-c2ccccc2)c2nonc12 |  |  | -35.5% (inactive) |
| Cc1nn(Cc2ccccc2Cl)c(C)c1CN(C)CC(O)COc1ccc(Cl)cc1 (configuration not stated) |  |  | -0.835% (inactive) |
| C[C@@H]1C[C@H]2[C@@H]3CCC4=CC(=O)C=C[C@]4(C)[C@@]3(F)[C@@H](O)C[C@]2(C)[C@@]1(O)C(=O)CO |  | inactive |  |
| CC(C)C[C@@H](C(=O)N[C@H](C(=O)OC1CCCC1)c1ccccc1)[C@H](O)C(=O)NO | inactive |  |  |
| CCOc1ccccc1N=Nc1c(C)[nH]n(-c2nc(-c3ccccc3)cs2)c1=O | inactive |  |  |
| CC(C)(F)C[C@H](N[C@@H](c1ccc(-c2ccc(S(C)(=O)=O)cc2)cc1)C(F)(F)F)C(=O)NC1(C#N)CC1 | inactive |  |  |
| N[C@@H](CC(=O)N1CCn2c(nnc2C(F)(F)F)C1)Cc1cc(F)c(F)cc1F |  | inactive |  |
| COc1c(C)cnc(Cn2cnc3c(Cl)nc(N)nc32)c1C | inactive |  |  |
| OC(c1cc(C(F)(F)F)nc2c(C(F)(F)F)cccc12)C1CCCCN1 (configuration not stated) |  |  | -4.5% (inactive) |
| COc1cc2ncn(-c3cc(OCc4ccccc4S(C)(=O)=O)c(C#N)s3)c2cc1OC |  |  | 4.62% (inactive) |
| O=C(NC[C@H](O)CO)c1ccncc1Nc1ccc(I)cc1F |  |  | -11.8% (inactive) |
| C#CCN(C)CC1=Cc2ccccc2Oc2ccccc21 |  |  | -2.15% (inactive) |
| CN1CC(=O)NC1=NC(=O)Nc1cccc(Cl)c1 |  |  | -1.12% (inactive) |

| SMILES | outcome | Potency | activity change, negative = inhibition |
| --- | --- | --- | --- |
| CCOC(=O)N1c2ccc(C(F)(F)F)cc2[C@@H](N(Cc2cc(C(F)(F)F)cc(C(F)(F)F)c2)C(=O)OC)C[C@H]1CC | inactive |  |  |
| CC[C@]1(O)C[C@H]2CN(CCC3=c4ccccc4=N[C]3[C@@](C(=O)OC)(c3cc4c(cc3OC)N(C)[C@H]3[C@@](O)(C(N)=O)[C@H](O)[C@]5(CC)C=CCN6CC[C@]43[C@@H]65)C2)C1 |  |  | -10.5% (inactive) |
| COc1cc2c(cc1OC)CC(=O)N(CCCN(C)C[C@H]1Cc3cc(OC)c(OC)cc31)CC2 |  | inactive |  |
| CC(C)C[C@H](NC(=O)c1cc2ccccc2s1)C(=O)N1CCN(C(=O)[C@H](CO)NS(=O)(=O)c2ccc(Cl)cc2Cl)CC1 |  |  | -21.6% (inactive) |
| COc1ccnc(CS(=O)c2nc3ccc(OC(F)F)cc3[nH]2)c1OC (configuration not stated) |  | 16.1 µM (active) |  |
| Nc1ncnc2c1ncn2[C@@H]1O[C@H](CO)[C@@H](O)[C@@H]1O |  |  | 1.92% (inactive) |
| CN1C(=O)C[C@H](C(=O)N[C@@H](Cc2cnc[nH]2)C(=O)N2CCC[C@@H]2C(N)=O)NC1=O | inactive |  |  |
| COc1cc2c(cc1Cc1cccc(Cl)c1F)c(=O)c(C(=O)O)cn2[C@H](CO)C(C)C |  | 11.2 µM (active) |  |
| CCOC(=O)[C@@H](N)CCC(=O)N[C@@H](CSCc1ccccc1)C(=O)N[C@@H](C(=O)OCC)c1ccccc1 |  |  | -12% (inactive) |
| Nc1ccn([C@@H]2O[C@H](CO)[C@@H](O)[C@H]2O)c(=O)n1 |  | inactive |  |
| CN(C)CC[C@H](CSc1ccccc1)Nc1ccc(S(=O)(=O)NC(=O)c2ccc(N3CCN(Cc4ccccc4-c4ccc(Cl)cc4)CC3)cc2)cc1[N+](=O)[O-] |  |  | -22.1% (inactive) |
| Cc1cn([C@@H]2C[C@@H](O)[C@H](CO)O2)c(=O)[nH]c1=O |  | inactive |  |
| Clc1ccc(COC(Cn2ccnc2)c2ccc(Cl)cc2Cl)c(Cl)c1 (configuration not stated) | inactive |  |  |
| CCCC1OC2C[C@@H]3[C@H]4CCC5=CC(=O)C=C[C@]5(C)[C@H]4C(O)C[C@]3(C)[C@]2(C(=O)CO)O1 (some centres not stated) |  |  | 2.33% (inactive) |
| NC[C@H]1O[C@H](O[C@@H]2[C@@H](O)[C@@H](O[C@H]3O[C@H](CO)[C@@H](O)[C@H](N)[C@@H]3O)[C@H](N)C[C@@H]2N)[C@H](O)[C@@H](O)[C@H]1O |  |  | -1.97% (inactive) |
| CC(C)C[C@@H](N)[C@H](O)C(=O)N[C@H](C(=O)N[C@H](C(=O)N[C@@H](CC(=O)O)C(=O)O)C(C)C)C(C)C | inactive |  |  |
| Cc1ccc(C(=O)N(CCCN)[C@@H](c2oc3cc(Cl)ccc3c(=O)c2Cc2ccccc2)C(C)C)cc1 |  |  | -16% (inactive) |
| Cc1cccc(-c2[nH]c(C(C)(C)C)nc2-c2ccc3c(c2)OCO3)n1 |  |  | 3.78% (inactive) |
